Reference: publication PMC12529666, “Dysregulation of AGO2-miRNA dynamics underlies the AGO2-associated Lessel–Kreienkamp syndrome”

B1: ACACTCCA (ssRNA)
RNA 1: GAGUUCUACAGUCCGACGAUCCCAACACACUCCACACCUGGAAUUCUCGGGUGCCAA
RNA 2: UGGAGUGUGACAAUGGUGUUUG
DNA 1: GATCGTCGGACTGTAGAACTC
DNA 2: TTGGCACCCGAGAATTCCA
modifications: constant regions annealed to DNA blockers; guide miR-122 5' phosphate
B2: ACACTCTA (ssRNA)
RNA 1: GAGUUCUACAGUCCGACGAUCCCAACACACUCUACACCUGGAAUUCUCGGGUGCCAA
RNA 2: UGGAGUGUGACAAUGGUGUUUG
DNA 1: GATCGTCGGACTGTAGAACTC
DNA 2: TTGGCACCCGAGAATTCCA
modifications: constant regions annealed to DNA blockers; guide miR-122 5' phosphate
B3: ACACCCCA (ssRNA)
RNA 1: GAGUUCUACAGUCCGACGAUCCCAACACACCCCACACCUGGAAUUCUCGGGUGCCAA
RNA 2: UGGAGUGUGACAAUGGUGUUUG
DNA 1: GATCGTCGGACTGTAGAACTC
DNA 2: TTGGCACCCGAGAATTCCA
modifications: constant regions annealed to DNA blockers; guide miR-122 5' phosphate
B4: ACACTCCG (ssRNA)
RNA 1: GAGUUCUACAGUCCGACGAUCCCAACACACUCCGCACCUGGAAUUCUCGGGUGCCAA
RNA 2: UGGAGUGUGACAAUGGUGUUUG
DNA 1: GATCGTCGGACTGTAGAACTC
DNA 2: TTGGCACCCGAGAATTCCA
modifications: constant regions annealed to DNA blockers; guide miR-122 5' phosphate
B5: GTACTTCA (ssRNA)
RNA 1: GAGUUCUACAGUCCGACGAUCCCAACGUACUUCACACCUGGAAUUCUCGGGUGCCAA
RNA 2: UGGAGUGUGACAAUGGUGUUUG
DNA 1: GATCGTCGGACTGTAGAACTC
DNA 2: TTGGCACCCGAGAATTCCA
modifications: constant regions annealed to DNA blockers; guide miR-122 5' phosphate
B6: ATACTCCG (ssRNA)
RNA 1: GAGUUCUACAGUCCGACGAUCCCAACAUACUCCGCACCUGGAAUUCUCGGGUGCCAA
RNA 2: UGGAGUGUGACAAUGGUGUUUG
DNA 1: GATCGTCGGACTGTAGAACTC
DNA 2: TTGGCACCCGAGAATTCCA
modifications: constant regions annealed to DNA blockers; guide miR-122 5' phosphate
B7: GCATCTCA (ssRNA)
RNA 1: GAGUUCUACAGUCCGACGAUCCCAACGCAUCUCACACCUGGAAUUCUCGGGUGCCAA
RNA 2: UGGAGUGUGACAAUGGUGUUUG
DNA 1: GATCGTCGGACTGTAGAACTC
DNA 2: TTGGCACCCGAGAATTCCA
modifications: constant regions annealed to DNA blockers; guide miR-122 5' phosphate
B8: ACGCTTCA (ssRNA)
RNA 1: GAGUUCUACAGUCCGACGAUCCCAACACGCUUCACACCUGGAAUUCUCGGGUGCCAA
RNA 2: UGGAGUGUGACAAUGGUGUUUG
DNA 1: GATCGTCGGACTGTAGAACTC
DNA 2: TTGGCACCCGAGAATTCCA
modifications: constant regions annealed to DNA blockers; guide miR-122 5' phosphate
B9: ATGTCTCA (ssRNA)
RNA 1: GAGUUCUACAGUCCGACGAUCCCAACAUGUCUCACACCUGGAAUUCUCGGGUGCCAA
RNA 2: UGGAGUGUGACAAUGGUGUUUG
DNA 1: GATCGTCGGACTGTAGAACTC
DNA 2: TTGGCACCCGAGAATTCCA
modifications: constant regions annealed to DNA blockers; guide miR-122 5' phosphate
B10: ACATTCCA (ssRNA)
RNA 1: GAGUUCUACAGUCCGACGAUCCCAACACAUUCCACACCUGGAAUUCUCGGGUGCCAA
RNA 2: UGGAGUGUGACAAUGGUGUUUG
DNA 1: GATCGTCGGACTGTAGAACTC
DNA 2: TTGGCACCCGAGAATTCCA
modifications: constant regions annealed to DNA blockers; guide miR-122 5' phosphate
B11: ACACCTCA (ssRNA)
RNA 1: GAGUUCUACAGUCCGACGAUCCCAACACACCUCACACCUGGAAUUCUCGGGUGCCAA
RNA 2: UGGAGUGUGACAAUGGUGUUUG
DNA 1: GATCGTCGGACTGTAGAACTC
DNA 2: TTGGCACCCGAGAATTCCA
modifications: constant regions annealed to DNA blockers; guide miR-122 5' phosphate
B12: GCGTCCTA (ssRNA)
RNA 1: GAGUUCUACAGUCCGACGAUCCCAACGCGUCCUACACCUGGAAUUCUCGGGUGCCAA
RNA 2: UGGAGUGUGACAAUGGUGUUUG
DNA 1: GATCGTCGGACTGTAGAACTC
DNA 2: TTGGCACCCGAGAATTCCA
modifications: constant regions annealed to DNA blockers; guide miR-122 5' phosphate
B13: GCACTCCA (ssRNA)
RNA 1: GAGUUCUACAGUCCGACGAUCCCAACGCACUCCACACCUGGAAUUCUCGGGUGCCAA
RNA 2: UGGAGUGUGACAAUGGUGUUUG
DNA 1: GATCGTCGGACTGTAGAACTC
DNA 2: TTGGCACCCGAGAATTCCA
modifications: constant regions annealed to DNA blockers; guide miR-122 5' phosphate
B14: ACACTTTA (ssRNA)
RNA 1: GAGUUCUACAGUCCGACGAUCCCAACACACUUUACACCUGGAAUUCUCGGGUGCCAA
RNA 2: UGGAGUGUGACAAUGGUGUUUG
DNA 1: GATCGTCGGACTGTAGAACTC
DNA 2: TTGGCACCCGAGAATTCCA
modifications: constant regions annealed to DNA blockers; guide miR-122 5' phosphate
B15: ATGCTCCA (ssRNA)
RNA 1: GAGUUCUACAGUCCGACGAUCCCAACAUGCUCCACACCUGGAAUUCUCGGGUGCCAA
RNA 2: UGGAGUGUGACAAUGGUGUUUG
DNA 1: GATCGTCGGACTGTAGAACTC
DNA 2: TTGGCACCCGAGAATTCCA
modifications: constant regions annealed to DNA blockers; guide miR-122 5' phosphate
B16: GTACTCCA (ssRNA)
RNA 1: GAGUUCUACAGUCCGACGAUCCCAACGUACUCCACACCUGGAAUUCUCGGGUGCCAA
RNA 2: UGGAGUGUGACAAUGGUGUUUG
DNA 1: GATCGTCGGACTGTAGAACTC
DNA 2: TTGGCACCCGAGAATTCCA
modifications: constant regions annealed to DNA blockers; guide miR-122 5' phosphate
B17: ACATCCTA (ssRNA)
RNA 1: GAGUUCUACAGUCCGACGAUCCCAACACAUCCUACACCUGGAAUUCUCGGGUGCCAA
RNA 2: UGGAGUGUGACAAUGGUGUUUG
DNA 1: GATCGTCGGACTGTAGAACTC
DNA 2: TTGGCACCCGAGAATTCCA
modifications: constant regions annealed to DNA blockers; guide miR-122 5' phosphate
B18: GTACTCCG (ssRNA)
RNA 1: GAGUUCUACAGUCCGACGAUCCCAACGUACUCCGCACCUGGAAUUCUCGGGUGCCAA
RNA 2: UGGAGUGUGACAAUGGUGUUUG
DNA 1: GATCGTCGGACTGTAGAACTC
DNA 2: TTGGCACCCGAGAATTCCA
modifications: constant regions annealed to DNA blockers; guide miR-122 5' phosphate
B19: ACATCTCA (ssRNA)
RNA 1: GAGUUCUACAGUCCGACGAUCCCAACACAUCUCACACCUGGAAUUCUCGGGUGCCAA
RNA 2: UGGAGUGUGACAAUGGUGUUUG
DNA 1: GATCGTCGGACTGTAGAACTC
DNA 2: TTGGCACCCGAGAATTCCA
modifications: constant regions annealed to DNA blockers; guide miR-122 5' phosphate

target: AGO2 WT (phosphosite mutant background) (Homo sapiens, UniProt Q9UKV8 1-859, S387D;S824A;S828D;S831D;S834A); test: RNA Bind-n-Seq (nitrocellulose filter binding and sequencing); miR-122 guide loaded in AGO2; 60 min incubation; 30 mM Tris pH 8.0, 100 mM potassium acetate, 2 mM magnesium acetate, 0.5 mM TCEP, 0.005% NP-40, 0.01 mg/ml yeast tRNA; 3 nM AGO2-miR-122, 100 nM RNA library; 60; high values mean tight binding; conditions: protein: recombinant; tags: His6 (N-terminal, pFastBac HTA)
Method in brief: (§1)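 Fold enrichment is each target's read fraction divided by its read fraction in the input library. Sf9 insect cells expressed His-tagged AGO2 from baculovirus; the protein was loaded with a synthetic guide RNA and purified by Ni-NTA and a biotinylated capture oligo. The bound RNA was extracted, reverse-transcribed, barcode-amplified and sequenced on Illumina.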

Sequence of AGO2 WT (phosphosite mutant background) (Q9UKV8 whole entry S387D/S824A/S828D/S831D/S834A): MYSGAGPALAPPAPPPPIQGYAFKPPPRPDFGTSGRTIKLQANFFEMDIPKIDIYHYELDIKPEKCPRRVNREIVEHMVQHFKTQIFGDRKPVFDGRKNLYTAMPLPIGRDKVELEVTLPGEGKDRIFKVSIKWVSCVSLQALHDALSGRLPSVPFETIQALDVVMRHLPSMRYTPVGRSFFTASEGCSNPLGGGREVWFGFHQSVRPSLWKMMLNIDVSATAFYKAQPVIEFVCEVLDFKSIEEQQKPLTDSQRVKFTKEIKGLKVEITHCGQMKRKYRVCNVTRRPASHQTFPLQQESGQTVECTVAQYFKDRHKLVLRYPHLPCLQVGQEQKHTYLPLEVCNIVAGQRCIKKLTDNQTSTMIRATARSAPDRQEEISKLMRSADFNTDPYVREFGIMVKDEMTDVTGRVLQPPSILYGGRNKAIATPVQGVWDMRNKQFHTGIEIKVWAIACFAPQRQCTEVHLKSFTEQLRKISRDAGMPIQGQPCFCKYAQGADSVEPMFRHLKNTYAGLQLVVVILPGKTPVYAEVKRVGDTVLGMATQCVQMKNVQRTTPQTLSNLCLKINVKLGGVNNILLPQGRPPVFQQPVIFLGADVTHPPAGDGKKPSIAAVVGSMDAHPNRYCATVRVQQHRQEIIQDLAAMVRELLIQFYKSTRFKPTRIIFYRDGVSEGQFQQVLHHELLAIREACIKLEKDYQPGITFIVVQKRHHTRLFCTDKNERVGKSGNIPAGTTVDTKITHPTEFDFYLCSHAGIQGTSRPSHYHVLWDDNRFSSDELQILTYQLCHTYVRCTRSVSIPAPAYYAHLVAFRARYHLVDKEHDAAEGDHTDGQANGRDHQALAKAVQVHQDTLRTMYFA

Row | Binder | binding signal
1 | B1 | 229 fold enrichment over input
2 | B2 | 0.587 fold enrichment over input
3 | B3 | 0.238 fold enrichment over input
4 | B4 | 154 fold enrichment over input
5 | B5 | 0.125 fold enrichment over input
6 | B6 | 0.401 fold enrichment over input
7 | B7 | 0.126 fold enrichment over input
8 | B8 | 0.133 fold enrichment over input
9 | B9 | 0.232 fold enrichment over input
10 | B10 | 0.267 fold enrichment over input
11 | B11 | 0.251 fold enrichment over input
12 | B12 | 0.123 fold enrichment over input
13 | B13 | 117 fold enrichment over input
14 | B14 | 0.133 fold enrichment over input
15 | B15 | 0.416 fold enrichment over input
16 | B16 | 0.714 fold enrichment over input
17 | B17 | 0.139 fold enrichment over input
18 | B18 | 0.327 fold enrichment over input
19 | B19 | 0.206 fold enrichment over input

target: AGO2 L192P (Homo sapiens, UniProt Q9UKV8 1-859, L192P;S387D;S824A;S828D;S831D;S834A); test: as above; conditions: protein: recombinant; tags: His6 (N-terminal, pFastBac HTA)
Method in brief: as §1

Sequence of AGO2 L192P (Q9UKV8 whole entry L192P/S387D/S824A/S828D/S831D/S834A): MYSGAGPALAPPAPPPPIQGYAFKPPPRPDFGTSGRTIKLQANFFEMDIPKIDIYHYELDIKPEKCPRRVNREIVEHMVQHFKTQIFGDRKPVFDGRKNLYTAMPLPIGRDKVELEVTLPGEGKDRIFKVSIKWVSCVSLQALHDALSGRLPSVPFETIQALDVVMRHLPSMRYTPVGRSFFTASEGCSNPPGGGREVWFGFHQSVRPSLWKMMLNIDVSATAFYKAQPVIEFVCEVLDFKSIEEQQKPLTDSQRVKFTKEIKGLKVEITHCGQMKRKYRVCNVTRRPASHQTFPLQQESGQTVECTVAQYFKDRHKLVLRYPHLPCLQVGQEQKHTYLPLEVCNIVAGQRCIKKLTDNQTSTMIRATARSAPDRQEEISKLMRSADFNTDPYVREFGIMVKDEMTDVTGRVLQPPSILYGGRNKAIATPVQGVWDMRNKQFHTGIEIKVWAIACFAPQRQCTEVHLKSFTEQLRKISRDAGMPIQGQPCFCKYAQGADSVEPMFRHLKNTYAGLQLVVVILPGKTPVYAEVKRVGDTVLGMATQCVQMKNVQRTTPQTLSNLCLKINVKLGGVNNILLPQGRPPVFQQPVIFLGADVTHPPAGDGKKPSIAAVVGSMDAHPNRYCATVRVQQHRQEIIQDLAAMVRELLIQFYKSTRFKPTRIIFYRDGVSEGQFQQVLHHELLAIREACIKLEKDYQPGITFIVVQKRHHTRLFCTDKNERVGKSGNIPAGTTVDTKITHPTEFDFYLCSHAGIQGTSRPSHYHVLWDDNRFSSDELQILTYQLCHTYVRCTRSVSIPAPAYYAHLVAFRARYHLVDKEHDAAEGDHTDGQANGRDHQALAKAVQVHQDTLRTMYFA

Row | Binder | binding signal
20 | B1 | 102 fold enrichment over input
21 | B2 | 0.74 fold enrichment over input
22 | B3 | 0.861 fold enrichment over input
23 | B4 | 99.5 fold enrichment over input
24 | B5 | 0.53 fold enrichment over input
25 | B6 | 1.86 fold enrichment over input
26 | B7 | 0.567 fold enrichment over input
27 | B8 | 0.605 fold enrichment over input
28 | B9 | 0.674 fold enrichment over input
29 | B10 | 1.03 fold enrichment over input
30 | B11 | 1.13 fold enrichment over input
31 | B12 | 0.489 fold enrichment over input
32 | B13 | 45.2 fold enrichment over input
33 | B14 | 0.539 fold enrichment over input
34 | B15 | 3.01 fold enrichment over input
35 | B16 | 1.62 fold enrichment over input
36 | B17 | 0.451 fold enrichment over input
37 | B18 | 0.802 fold enrichment over input
38 | B19 | 0.924 fold enrichment over input

target: AGO2 A367P (Homo sapiens, UniProt Q9UKV8 1-859, A367P;S387D;S824A;S828D;S831D;S834A); test: as above; conditions: protein: recombinant; tags: His6 (N-terminal, pFastBac HTA)
Method in brief: as §1

Sequence of AGO2 A367P (Q9UKV8 whole entry A367P/S387D/S824A/S828D/S831D/S834A): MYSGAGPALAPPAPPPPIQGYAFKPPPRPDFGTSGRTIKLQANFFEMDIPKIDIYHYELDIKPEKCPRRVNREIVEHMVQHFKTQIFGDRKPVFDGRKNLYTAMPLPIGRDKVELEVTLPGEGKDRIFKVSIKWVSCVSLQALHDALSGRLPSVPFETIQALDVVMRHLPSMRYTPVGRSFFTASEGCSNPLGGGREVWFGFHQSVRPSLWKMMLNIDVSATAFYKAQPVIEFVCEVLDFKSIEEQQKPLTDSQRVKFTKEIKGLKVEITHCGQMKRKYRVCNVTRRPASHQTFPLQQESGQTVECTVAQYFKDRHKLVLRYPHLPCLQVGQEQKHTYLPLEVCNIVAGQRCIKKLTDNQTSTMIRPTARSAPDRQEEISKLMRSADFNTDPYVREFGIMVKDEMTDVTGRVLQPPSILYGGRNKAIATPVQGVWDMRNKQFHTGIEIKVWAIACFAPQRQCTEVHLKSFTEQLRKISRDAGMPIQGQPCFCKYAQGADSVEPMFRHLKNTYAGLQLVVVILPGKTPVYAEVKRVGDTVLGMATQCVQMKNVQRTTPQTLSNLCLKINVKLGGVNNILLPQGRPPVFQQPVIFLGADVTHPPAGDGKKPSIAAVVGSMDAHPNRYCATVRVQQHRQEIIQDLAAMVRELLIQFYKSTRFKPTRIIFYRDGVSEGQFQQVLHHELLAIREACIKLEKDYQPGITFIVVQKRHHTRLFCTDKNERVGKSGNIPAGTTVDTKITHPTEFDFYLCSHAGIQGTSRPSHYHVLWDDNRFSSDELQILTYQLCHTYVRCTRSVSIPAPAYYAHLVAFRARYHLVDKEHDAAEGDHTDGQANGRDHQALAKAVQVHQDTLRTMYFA

Row | Binder | binding signal
39 | B1 | 155 fold enrichment over input
40 | B2 | 0.661 fold enrichment over input
41 | B3 | 0.466 fold enrichment over input
42 | B4 | 140 fold enrichment over input
43 | B5 | 0.347 fold enrichment over input
44 | B6 | 2.89 fold enrichment over input
45 | B7 | 0.316 fold enrichment over input
46 | B8 | 0.327 fold enrichment over input
47 | B9 | 0.501 fold enrichment over input
48 | B10 | 0.711 fold enrichment over input
49 | B11 | 0.835 fold enrichment over input
50 | B12 | 0.195 fold enrichment over input
51 | B13 | 66.8 fold enrichment over input
52 | B14 | 0.229 fold enrichment over input
53 | B15 | 2.6 fold enrichment over input
54 | B16 | 3.12 fold enrichment over input
55 | B17 | 0.212 fold enrichment over input
56 | B18 | 2.33 fold enrichment over input
57 | B19 | 0.613 fold enrichment over input

target: AGO2 T357M (Homo sapiens, UniProt Q9UKV8 1-859, T357M;S387D;S824A;S828D;S831D;S834A); test: as above; conditions: protein: recombinant; tags: His6 (N-terminal, pFastBac HTA)
Method in brief: as §1

Sequence of AGO2 T357M (Q9UKV8 whole entry T357M/S387D/S824A/S828D/S831D/S834A): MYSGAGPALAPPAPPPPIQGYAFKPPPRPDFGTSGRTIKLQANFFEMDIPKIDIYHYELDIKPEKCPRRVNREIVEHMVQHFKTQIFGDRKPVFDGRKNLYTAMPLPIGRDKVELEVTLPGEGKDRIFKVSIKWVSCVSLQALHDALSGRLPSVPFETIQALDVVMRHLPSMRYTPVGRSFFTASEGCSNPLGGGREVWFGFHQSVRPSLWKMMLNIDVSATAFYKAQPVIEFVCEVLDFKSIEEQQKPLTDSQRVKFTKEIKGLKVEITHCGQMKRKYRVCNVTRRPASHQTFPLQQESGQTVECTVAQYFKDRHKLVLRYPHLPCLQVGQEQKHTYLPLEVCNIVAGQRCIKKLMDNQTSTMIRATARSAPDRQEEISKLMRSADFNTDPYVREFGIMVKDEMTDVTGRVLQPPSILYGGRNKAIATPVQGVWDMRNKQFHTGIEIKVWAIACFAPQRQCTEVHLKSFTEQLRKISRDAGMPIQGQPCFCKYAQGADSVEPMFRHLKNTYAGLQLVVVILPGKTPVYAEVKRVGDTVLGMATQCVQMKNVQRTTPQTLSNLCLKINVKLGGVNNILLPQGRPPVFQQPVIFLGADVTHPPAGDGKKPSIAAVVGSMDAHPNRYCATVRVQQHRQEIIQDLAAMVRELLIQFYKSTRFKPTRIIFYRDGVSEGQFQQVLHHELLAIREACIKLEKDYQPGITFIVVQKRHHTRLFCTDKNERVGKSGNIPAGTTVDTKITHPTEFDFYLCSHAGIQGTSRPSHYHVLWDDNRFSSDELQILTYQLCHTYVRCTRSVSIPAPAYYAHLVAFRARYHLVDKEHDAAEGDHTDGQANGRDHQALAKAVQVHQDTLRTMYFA

Row | Binder | binding signal
58 | B1 | 154 fold enrichment over input
59 | B2 | 0.72 fold enrichment over input
60 | B3 | 0.678 fold enrichment over input
61 | B4 | 108 fold enrichment over input
62 | B5 | 0.645 fold enrichment over input
63 | B6 | 0.632 fold enrichment over input
64 | B7 | 0.605 fold enrichment over input
65 | B8 | 0.624 fold enrichment over input
66 | B9 | 0.678 fold enrichment over input
67 | B10 | 0.738 fold enrichment over input
68 | B11 | 0.737 fold enrichment over input
69 | B12 | 0.72 fold enrichment over input
70 | B13 | 44 fold enrichment over input
71 | B14 | 0.707 fold enrichment over input
72 | B15 | 0.765 fold enrichment over input
73 | B16 | 0.965 fold enrichment over input
74 | B17 | 0.632 fold enrichment over input
75 | B18 | 0.519 fold enrichment over input
76 | B19 | 0.57 fold enrichment over input

target: AGO2 F182del (Homo sapiens, UniProt Q9UKV8 1-859, S387D;S824A;S828D;S831D;S834A;del182-182); test: as above; conditions: protein: recombinant; tags: His6 (N-terminal, pFastBac HTA)
Method in brief: as §1

Sequence of AGO2 F182del (Q9UKV8 other isoform, or with tags, fused parts or gaps S387D;S824A;S828D;S831D;S834A;del182-182): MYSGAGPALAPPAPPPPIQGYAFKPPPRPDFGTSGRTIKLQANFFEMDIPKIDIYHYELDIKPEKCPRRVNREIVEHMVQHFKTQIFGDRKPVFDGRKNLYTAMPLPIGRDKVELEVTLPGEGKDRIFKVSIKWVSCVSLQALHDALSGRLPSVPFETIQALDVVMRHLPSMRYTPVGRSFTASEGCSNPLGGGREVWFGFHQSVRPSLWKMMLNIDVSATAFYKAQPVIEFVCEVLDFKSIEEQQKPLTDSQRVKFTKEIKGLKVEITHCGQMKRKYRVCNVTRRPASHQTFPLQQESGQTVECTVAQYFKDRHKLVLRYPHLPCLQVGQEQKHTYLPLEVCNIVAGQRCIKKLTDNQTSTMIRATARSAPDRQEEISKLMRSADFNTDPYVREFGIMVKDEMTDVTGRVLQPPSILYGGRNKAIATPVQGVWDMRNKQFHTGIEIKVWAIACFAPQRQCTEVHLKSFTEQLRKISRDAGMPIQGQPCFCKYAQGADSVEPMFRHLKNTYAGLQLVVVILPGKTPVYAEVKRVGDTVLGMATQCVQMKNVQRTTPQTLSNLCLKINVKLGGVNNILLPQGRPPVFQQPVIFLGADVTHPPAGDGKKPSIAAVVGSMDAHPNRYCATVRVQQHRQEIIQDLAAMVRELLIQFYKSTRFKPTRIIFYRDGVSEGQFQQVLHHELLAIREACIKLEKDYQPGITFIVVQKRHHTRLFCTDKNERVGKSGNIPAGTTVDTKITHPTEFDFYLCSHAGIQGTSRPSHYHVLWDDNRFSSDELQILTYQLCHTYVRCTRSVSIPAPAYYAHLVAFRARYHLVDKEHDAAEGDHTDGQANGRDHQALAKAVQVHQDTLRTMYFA

Row | Binder | binding signal
77 | B1 | 116 fold enrichment over input
78 | B2 | 1.96 fold enrichment over input
79 | B3 | 2.15 fold enrichment over input
80 | B4 | 91 fold enrichment over input
81 | B5 | 0.936 fold enrichment over input
82 | B6 | 3.65 fold enrichment over input
83 | B7 | 0.86 fold enrichment over input
84 | B8 | 0.944 fold enrichment over input
85 | B9 | 1.79 fold enrichment over input
86 | B10 | 2.93 fold enrichment over input
87 | B11 | 4.6 fold enrichment over input
88 | B13 | 91.6 fold enrichment over input
89 | B14 | 0.311 fold enrichment over input
90 | B15 | 2.78 fold enrichment over input
91 | B16 | 4.41 fold enrichment over input
92 | B17 | 0.299 fold enrichment over input
93 | B18 | 2.42 fold enrichment over input
94 | B19 | 2.74 fold enrichment over input
